Results taken from ChEMBL document CHEMBL3988442, “University of Dundee, Small-Polar-MMV Screening Library” (2021).

Experiments:
[1] = molecular target: T1, Aspartate--tRNA(Asp/Asn) ligase (Mycobacterium tuberculosis (strain ATCC 25618 / H37Rv)) (UniProt P9WFW3); test: Assay for Asp RNA synthetase-1 from Mycobacterium tuberculosis; format: functional; design: scale not given: direction of the effect not stated beside the values; settings: 30 µM; note: in the data most compounds retested in dose-response had high values
T1 sequence (whole entry): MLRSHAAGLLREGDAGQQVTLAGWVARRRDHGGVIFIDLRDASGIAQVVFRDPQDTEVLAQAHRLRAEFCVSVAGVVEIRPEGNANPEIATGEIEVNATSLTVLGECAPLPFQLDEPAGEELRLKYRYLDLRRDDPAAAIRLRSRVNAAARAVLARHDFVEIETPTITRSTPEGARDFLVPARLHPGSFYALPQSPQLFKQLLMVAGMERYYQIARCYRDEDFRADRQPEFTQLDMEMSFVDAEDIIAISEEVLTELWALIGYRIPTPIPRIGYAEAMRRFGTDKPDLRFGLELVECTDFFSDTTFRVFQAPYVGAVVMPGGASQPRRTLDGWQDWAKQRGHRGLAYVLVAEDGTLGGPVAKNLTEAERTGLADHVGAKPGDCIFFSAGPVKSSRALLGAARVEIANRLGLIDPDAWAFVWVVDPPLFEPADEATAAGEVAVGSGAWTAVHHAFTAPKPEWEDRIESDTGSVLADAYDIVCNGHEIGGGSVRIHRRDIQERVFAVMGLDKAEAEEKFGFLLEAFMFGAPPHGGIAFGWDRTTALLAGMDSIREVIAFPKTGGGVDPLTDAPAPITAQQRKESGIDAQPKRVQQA

[2] = molecular target: Shiga toxin 2 (Escherichia coli O157:H7) (UniProt P09385+P09386); test: E. coli 0.157:H7 Shiga Toxin SOP - stx2 screening assay; format: functional; design: scale not given: direction of the effect not stated beside the values; settings: 30 µM

Row | SMILES | Percent Effect [1] [%] | Percent Effect [2] [%]
1 | OCC1CCCN1c1cc(NCCNc2ccccn2)ncn1 (stereo unspecified) | 8.62 | -85.7
2 | CCn1c(C(=O)N2CCN(C(=O)COC)CC2)cc2ccccc21 | -7.07 | -41.5
3 | COc1cccc(CN(C)Cc2ccc(C#N)cc2)c1OC | -1.31 | 9.74
4 | CC(=O)N1CCCN(C(=O)c2cnc3n[nH]c(C)c3c2)CC1 | -0.871 | 19.4
5 | Cc1cnn(CCNCC(O)COc2c(C)ccc(C)c2C)c1 (stereo unspecified) | 1.91 | -6.89
6 | COc1ccc(OCCCNC(=O)NCc2csc(C)n2)cc1 | -1.75 | -17
7 | NS(=O)(=O)Cc1ccc(CNC(=O)NCC2CCOC2)cc1 (stereo unspecified) | -4.55 | 26.9
8 | Cn1ccc(CN2CCC(c3ccccc3)CC2)cc1=O | 4.58 | -3.12
9 | COCC(=O)N1CCN(Cc2coc(-c3cccc(F)c3)n2)CC1 | -1.18 | 16.9
10 | O=C(c1cscn1)N1CCC2(CCN(Cc3nccs3)C2)CC1 | 1.85 | -5.87
11 | O=C(NC[C@]1(O)CN(Cc2ccccc2F)C[C@H]1O)c1ccccn1 | 7.9 | 19.5
12 | CN(Cc1cccc(F)c1)C(=O)CN1CCOC(Cn2cccn2)C1 (stereo unspecified) | -0.139 | 0.15
13 | CC(=O)N1CCN(C(=O)CCCc2nc(C(C)C)no2)CC1 | 5.17 | -7.36
14 | c1ccc(-n2ncc(CNCC3CCCN3c3cccnn3)n2)cc1 (stereo unspecified) | 4.5 | 8.59
15 | CC(C)OCCN(Cc1cccc(O)c1)C1CCC(O)CC1 (stereo unspecified) | 3.29 | -13.5
16 | COCc1ccccc1CNc1nnc(C)c(C)c1C#N | 7.84 | 29.7
17 | CN(CCCNC(=O)N1CCCC1c1ccsc1)c1ccccn1 (stereo unspecified) | -3.28 | -79.8
18 | COc1c(CNC2CCc3cc(F)ccc32)c(C)nn1C (stereo unspecified) | -5.95 | 7.74
